PubChem BioAssay (NCATS)
Several values for one entry are separate records, joined by “and”; a condition that tells them apart may be missing. Equal values may be shown once. Inconclusive results are not listed. Entries that show only a call come without a potency. Activity calls are given as the source filed them. Unless noted, the call rests on the fitted dose curve. Peptide text beside a SMILES is read from it.

Test system: not listed separately
Test: qHTS assay for small molecule antagonists of peroxisome proliferator-activated receptor delta signaling (AID 588535; active means well fitted inhibition curve with a large enough effect in the signal ratio, with a control signal flat, not every such curve was filed as active; the % refers to the signal ratio;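 on max response: cells co-treated with a PPAR-delta agonist as stimulator during compound exposure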)
Conditions: HEK293T PPARd-UAS-bla, beta-lactamase FRET ratio, 18 h; 460 nm channel
Outline: (§1)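 HEK293T PPAR-delta-UAS-bla cells, 4000/well, 2% charcoal/dextran FBS; 5 h 37 C; cpd titration; 18 h 37 C; CCF4 2 h RT; FI 460/530 nm; Hill fit → IC50, efficacy.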
In the case of `CS(=O)(=O)OCCCCOS(C)(=O)=O`, the max response was -16.8% and 23.8% and -11.6%. In the case of `CCc1nc(N)nc(N)c1-c1ccc(Cl)cc1`, the max response was -4.91%. `COc1cc(OC)c(C(=O)CCCN2CCCC2)c(OC)c1` gave a max response of 15.9%. For `COC(=O)[C@H](Cc1ccccc1)NC(=O)[C@@H](N)CC(=O)O` (H-Asp-Phe-OMe), the max response was -1.9% and 6.72%. In the case of `CCCc1cc(=O)[nH]c(=S)[nH]1`, the max response was 15.2% and -59%. `c1ccc2[nH]c(-c3cscn3)nc2c1` showed a max response of -13.4%. Compound `Cc1ccc(C)c(OCCCC(C)(C)C(=O)O)c1` has a max response of 34%. In the case of `COc1c2occc2cc2ccc(=O)oc12`, the max response was 59.3%. With `NS(=O)(=O)c1cc(C(=O)O)c(NCc2ccco2)cc1Cl` the max response was -4.16% and 9.44%. With `CCCCC(CC)COC(=O)C(C#N)=C(c1ccccc1)c1ccccc1` (configuration not stated) the max response was -3.97%.

Target: Peroxisome proliferator-activated receptor delta (Homo sapiens) (UniProt Q03181)
Sequence (Q03181 whole entry, looked up): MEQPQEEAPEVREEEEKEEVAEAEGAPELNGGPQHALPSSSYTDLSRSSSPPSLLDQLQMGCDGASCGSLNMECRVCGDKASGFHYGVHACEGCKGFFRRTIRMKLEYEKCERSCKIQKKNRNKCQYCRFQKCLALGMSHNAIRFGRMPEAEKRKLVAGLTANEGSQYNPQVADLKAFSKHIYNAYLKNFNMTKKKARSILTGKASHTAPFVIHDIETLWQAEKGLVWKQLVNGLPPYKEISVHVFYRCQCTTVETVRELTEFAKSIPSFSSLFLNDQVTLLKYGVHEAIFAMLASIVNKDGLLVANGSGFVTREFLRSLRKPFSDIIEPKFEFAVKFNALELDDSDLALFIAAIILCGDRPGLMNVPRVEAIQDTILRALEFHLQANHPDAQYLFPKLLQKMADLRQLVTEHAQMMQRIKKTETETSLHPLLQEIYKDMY
Test: as above
Conditions: HEK293T PPARd-UAS-bla, beta-lactamase FRET ratio, 18 h; series mostly up to 76.7 µM
Outline: as §1
In the case of `CS(=O)(=O)OCCCCOS(C)(=O)=O`, the outcome was “inactive”. For `CCc1nc(N)nc(N)c1-c1ccc(Cl)cc1`, the outcome was “inactive”. In the case of `COc1cc(OC)c(C(=O)CCCN2CCCC2)c(OC)c1`, the outcome was “inactive”. With `COC(=O)[C@H](Cc1ccccc1)NC(=O)[C@@H](N)CC(=O)O` (H-Asp-Phe-OMe) the outcome was “inactive”. With `CCCc1cc(=O)[nH]c(=S)[nH]1` the outcome was “inactive”. In the case of `c1ccc2[nH]c(-c3cscn3)nc2c1`, the outcome was “inactive”. With `Cc1ccc(C)c(OCCCC(C)(C)C(=O)O)c1` the outcome was “inactive”. In the case of `COc1c2occc2cc2ccc(=O)oc12`, the outcome was “inactive”. With `NS(=O)(=O)c1cc(C(=O)O)c(NCc2ccco2)cc1Cl` the outcome was “inactive”. With `CCCCC(CC)COC(=O)C(C#N)=C(c1ccccc1)c1ccccc1` (configuration not stated) the outcome was “inactive”.

Target: Peroxisome proliferator-activated receptor gamma (Homo sapiens) (UniProt P37231)
Sequence (P37231 whole entry, looked up): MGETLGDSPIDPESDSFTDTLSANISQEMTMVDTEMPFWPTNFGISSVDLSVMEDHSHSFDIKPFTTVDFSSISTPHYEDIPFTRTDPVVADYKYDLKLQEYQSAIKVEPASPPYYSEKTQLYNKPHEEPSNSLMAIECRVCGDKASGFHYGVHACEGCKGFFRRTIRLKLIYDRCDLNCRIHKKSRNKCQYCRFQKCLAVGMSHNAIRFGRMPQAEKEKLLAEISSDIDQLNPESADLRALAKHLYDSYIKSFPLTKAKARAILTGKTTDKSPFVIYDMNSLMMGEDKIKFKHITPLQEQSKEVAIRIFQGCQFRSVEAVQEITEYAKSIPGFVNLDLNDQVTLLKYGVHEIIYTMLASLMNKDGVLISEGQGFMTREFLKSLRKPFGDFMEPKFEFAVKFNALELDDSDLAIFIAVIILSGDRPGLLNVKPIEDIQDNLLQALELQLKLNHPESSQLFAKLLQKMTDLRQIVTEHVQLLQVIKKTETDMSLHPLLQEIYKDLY
Test: qHTS assay for small molecule agonists of peroxisome proliferator-activated receptor gamma signaling (AID 588536; active means well fitted curve in the direction sought with a large enough effect in the signal ratio, with a control signal flat, not every such curve was filed as active; the % refers to the signal ratio)
Conditions: HEK293 PPARg-UAS-bla, beta-lactamase ratio, 16 h, percent of rosiglitazone response, DMSO as zero; series mostly up to 76.7 µM
Outline: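 PPAR-gamma-UAS-bla HEK293 cells in medium with 1% charcoal/dextran-treated FBS were exposed to compounds for 16 h at 37 C. Beta-lactamase activity was read with CCF4 substrate (405 nm excitation, 460/530 nm emission).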
With `N[C@@H](Cc1cc(I)c(Oc2cc(I)c(O)c(I)c2)c(I)c1)C(=O)O` the outcome was “inactive”. For `CS(=O)(=O)OCCCCOS(C)(=O)=O`, the outcome was “inactive”. With `COc1cc(OC)c(C(=O)CCCN2CCCC2)c(OC)c1` the outcome was “inactive”. In the case of `CNC[C@H](O)c1ccc(O)c(O)c1`, the outcome was “inactive”. With `CN(C)c1ccc2nc3ccc(=[N+](C)C)cc-3sc2c1` the outcome was “inactive”. In the case of `COC(=O)[C@H](Cc1ccccc1)NC(=O)[C@@H](N)CC(=O)O` (H-Asp-Phe-OMe), the outcome was “inactive”. With `CCCc1cc(=O)[nH]c(=S)[nH]1` the outcome was “inactive”. With `c1ccc2[nH]c(-c3cscn3)nc2c1` the outcome was “inactive”. With `CC1(C)NC(=O)N(c2ccc([N+](=O)[O-])c(C(F)(F)F)c2)C1=O` the outcome was “inactive”. In the case of `CCN(CC)C(=S)SSC(=S)N(CC)CC`, the outcome was “inactive”. For `O=c1c(O)c(-c2ccc(O)cc2O)oc2cc(O)cc(O)c12`, the outcome was “inactive”. With `NS(=O)(=O)c1cc(C(=O)O)c(NCc2ccco2)cc1Cl` the outcome was “inactive”.

Target: Peroxisome proliferator-activated receptor gamma (Homo sapiens) (UniProt P37231)
Test: qHTS assay for small molecule antagonists of peroxisome proliferator-activated receptor gamma signaling (AID 588537; active means well fitted inhibition curve with a large enough effect in the signal ratio, with a control signal flat, not every such curve was filed as active; the % refers to the signal ratio; further: potency means the concentration at half of the fitted maximal effect)
Conditions: HEK293 PPARg-UAS-bla, beta-lactamase ratio, antagonist mode; series mostly up to 76.8 µM
Outline: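 Antagonist mode, beta-lactamase reporter in HEK293; charcoal/dextran FBS 1%; 3000 cells/well, 37 C 6-6.5 h; cpd titration + rosiglitazone 50 nM final, 16 h 37 C; CCF4, 2 h RT; 460/530 nm; Hill fit → IC50, efficacy.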
In the case of `N[C@@H](Cc1cc(I)c(Oc2cc(I)c(O)c(I)c2)c(I)c1)C(=O)O`, the Potency was 39.8 µM (active). With `CS(=O)(=O)OCCCCOS(C)(=O)=O` the Potency was “inactive”. With `COc1cc(OC)c(C(=O)CCCN2CCCC2)c(OC)c1` the Potency was “inactive”. For `CNC[C@H](O)c1ccc(O)c(O)c1`, the Potency was “inactive”. For `COC(=O)[C@H](Cc1ccccc1)NC(=O)[C@@H](N)CC(=O)O` (H-Asp-Phe-OMe), the Potency was “inactive”. For `CCCc1cc(=O)[nH]c(=S)[nH]1`, the Potency was “inactive”. With `c1ccc2[nH]c(-c3cscn3)nc2c1` the Potency was “inactive”. For `CC1(C)NC(=O)N(c2ccc([N+](=O)[O-])c(C(F)(F)F)c2)C1=O`, the Potency was “inactive”. For `CCN(CC)C(=S)SSC(=S)N(CC)CC`, the Potency was “inactive”. For `O=c1c(O)c(-c2ccc(O)cc2O)oc2cc(O)cc(O)c12`, the Potency was “inactive”. For `NS(=O)(=O)c1cc(C(=O)O)c(NCc2ccco2)cc1Cl`, the Potency was “inactive”.

Target: Vitamin D3 receptor (Homo sapiens) (UniProt P11473)
Sequence (P11473 whole entry, looked up): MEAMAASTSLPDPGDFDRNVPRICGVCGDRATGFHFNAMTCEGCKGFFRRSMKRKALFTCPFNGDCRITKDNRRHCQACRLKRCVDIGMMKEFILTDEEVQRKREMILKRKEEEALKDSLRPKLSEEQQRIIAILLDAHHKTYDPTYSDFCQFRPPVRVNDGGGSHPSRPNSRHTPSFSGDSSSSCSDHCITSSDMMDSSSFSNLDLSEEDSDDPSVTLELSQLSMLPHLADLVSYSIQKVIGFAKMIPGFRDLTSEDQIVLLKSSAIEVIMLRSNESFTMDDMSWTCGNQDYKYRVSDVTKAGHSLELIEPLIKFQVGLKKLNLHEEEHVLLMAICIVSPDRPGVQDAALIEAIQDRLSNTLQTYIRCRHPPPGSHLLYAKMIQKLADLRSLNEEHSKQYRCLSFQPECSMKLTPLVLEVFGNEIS
Test: qHTS assay for small molecule antagonists of vitamin D receptor signaling (AID 588541);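 further: receptor activated by calcitriol during compound treatment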
Conditions: HEK293T VDR-UAS-bla, beta-lactamase ratio, antagonist mode; series mostly up to 76.7 µM
Outline: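 Antagonist-mode beta-lactamase reporter assay: HEK293T VDR-UAS-bla cells were exposed to titrated compound alongside 1-alpha,25-dihydroxyvitamin D3 at 3 nM final for 16 h. Values were normalized to the 50 nM agonist control and DMSO basal, with IC50 and efficacy from Hill equation fits.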
With `N[C@@H](Cc1cc(I)c(Oc2cc(I)c(O)c(I)c2)c(I)c1)C(=O)O` the outcome was “inactive”. In the case of `CS(=O)(=O)OCCCCOS(C)(=O)=O`, the outcome was “inactive”. With `CCc1nc(N)nc(N)c1-c1ccc(Cl)cc1` the outcome was “inactive”. In the case of `COc1cc(OC)c(C(=O)CCCN2CCCC2)c(OC)c1`, the outcome was “inactive”. With `CNC[C@H](O)c1ccc(O)c(O)c1` the outcome was “inactive”. In the case of `c1ccc2[nH]c(-c3cscn3)nc2c1`, the outcome was “inactive”. For `CC1(C)NC(=O)N(c2ccc([N+](=O)[O-])c(C(F)(F)F)c2)C1=O`, the outcome was “inactive”. In the case of `Nc1nc(Cl)nc2c1ncn2[C@H]1C[C@H](O)[C@@H](CO)O1`, the outcome was “inactive”. For `O=c1c(O)c(-c2ccc(O)cc2O)oc2cc(O)cc(O)c12`, the outcome was “inactive”. In the case of `COc1c2occc2cc2ccc(=O)oc12`, the outcome was “inactive”. With `NS(=O)(=O)c1cc(C(=O)O)c(NCc2ccco2)cc1Cl` the outcome was “inactive”. For `CCCCC(CC)COC(=O)C(C#N)=C(c1ccccc1)c1ccccc1` (configuration not stated), the outcome was “inactive”.

Target: Vitamin D3 receptor (Homo sapiens) (UniProt P11473)
Test: qHTS assay for small molecule agonists of vitamin D receptor signaling (AID 588543)
Conditions: HEK293T VDR-UAS-bla, beta-lactamase ratio, 16 h; series mostly up to 76.8 µM
Outline: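 VDR-UAS-bla HEK293T cells, 2000/well, 2% charcoal-stripped FBS; compound titration 16 h at 37 C; CCF4 beta-lactamase ratio read. Normalized to 50 nM 1-alpha,25-dihydroxyvitamin D3 (100%) and DMSO; Hill fit gives EC50, efficacy.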
For `N[C@@H](Cc1cc(I)c(Oc2cc(I)c(O)c(I)c2)c(I)c1)C(=O)O`, the outcome was “inactive”. With `CS(=O)(=O)OCCCCOS(C)(=O)=O` the outcome was “inactive”. With `CCc1nc(N)nc(N)c1-c1ccc(Cl)cc1` the outcome was “inactive”. In the case of `COc1cc(OC)c(C(=O)CCCN2CCCC2)c(OC)c1`, the outcome was “inactive”. In the case of `CNC[C@H](O)c1ccc(O)c(O)c1`, the outcome was “inactive”. In the case of `c1ccc2[nH]c(-c3cscn3)nc2c1`, the outcome was “inactive”. In the case of `CC1(C)NC(=O)N(c2ccc([N+](=O)[O-])c(C(F)(F)F)c2)C1=O`, the outcome was “inactive”. With `Nc1nc(Cl)nc2c1ncn2[C@H]1C[C@H](O)[C@@H](CO)O1` the outcome was “inactive”. For `O=c1c(O)c(-c2ccc(O)cc2O)oc2cc(O)cc(O)c12`, the outcome was “inactive”. In the case of `COc1c2occc2cc2ccc(=O)oc12`, the outcome was “inactive”. For `NS(=O)(=O)c1cc(C(=O)O)c(NCc2ccco2)cc1Cl`, the outcome was “inactive”. For `CCCCC(CC)COC(=O)C(C#N)=C(c1ccccc1)c1ccccc1` (configuration not stated), the outcome was “inactive”.
